# An excerpt weighted towards active compounds, which were near 7% of everything screened.
# ATXN viability: cell viability loss in ATXN counter-screen | AID 651635 | Potency, µM (titrated, usually from 56.7 µM), hits mostly cytotoxic | S2 cells (HEK-293 line with an ATXN2-luciferase reporter) viability, CellTiter-Fluor protease fluorescence, 24 h | 0.49% of 400,000 active; note: potency is the fitted concentration of half-maximal effect; nearly all actives have a fitted effect of over 40% in size
# a7 integrin act: integrin-mediated muscular dystrophy alleviation activation; alpha7betagal myoblasts, beta-gal FDG fluorescence, 48 h; Potency, µM (top dose mostly 38.3 µM), without a hit: top-dose activation, usual class: activators; 0.064% of 350,000 active; AID 624291;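 note: potency is the fitted concentration of half-maximal effect; 100% = response of the positive control SU9516; nearly all actives have a fitted effect of over 60% in size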
#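 Alpha7betagal+/- myoblasts (passage 13) were plated 16-24 hr, then exposed to compounds (1:260 dilution of DMSO stock) for 48 hours at 37C. After MPER lysis, β-galactosidase reporter activity was read as FDG fluorescence (ex 480/em 540) after 30 minutes.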
# ATXN2 expr inh: ATXN2 expression inhibition; HEK-293 ATXN2-luciferase reporter, luminescence, 24 h; Potency, µM (highest dose often 57 µM), for inactives: at the highest dose activity change, negative = inhibition, hits mostly inhibitors; 0.72% of 360,000 active; AID 1745845; note: potency is the fitted concentration of half-maximal effect; % is set by controls: 0 for no effect and ±100 for the full control effect; nearly all actives have a fitted effect of over 55% in size
#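 ATXN2-luciferase reporter cells (luciferase flanked by upstream and downstream ATXN2 gene portions) were treated 24 h at 37 °C with compounds at up to 57 uM. SteadyGlo luminescence gave expression; GF-AFC fluorescence gave viability.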
# DRD3 agonist: agonists of human D3 dopamine receptor; P35462; D3R DiscoveRx beta-arrestin cells, luminescence, 90 min; max activation, %; 0.58% of 410,000 active; AID 652048; in the data active = max activation above about 30%; note: 0% is about no effect
# Target sequence (P35462 whole entry, looked up): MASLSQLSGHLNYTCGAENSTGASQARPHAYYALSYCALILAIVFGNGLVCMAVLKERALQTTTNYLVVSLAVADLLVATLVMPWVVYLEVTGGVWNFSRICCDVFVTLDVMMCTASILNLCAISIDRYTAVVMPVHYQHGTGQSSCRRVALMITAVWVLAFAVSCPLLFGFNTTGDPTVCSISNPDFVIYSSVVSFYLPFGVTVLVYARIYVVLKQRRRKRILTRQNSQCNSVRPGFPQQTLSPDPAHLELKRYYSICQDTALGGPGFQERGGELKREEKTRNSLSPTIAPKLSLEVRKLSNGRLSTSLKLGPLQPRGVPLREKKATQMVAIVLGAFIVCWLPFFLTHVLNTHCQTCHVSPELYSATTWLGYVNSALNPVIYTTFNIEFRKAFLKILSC
#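 Agonist mode: compounds and dopamine controls were applied to plated cells for 90 min at 37 degrees C after an overnight attachment at 1500 cells/well. Luminescent read-out followed 30 - 60 minutes at room temperature with DiscoveRx detection reagent.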
# DRD3 antagonist: D3 dopamine receptor (human) antagonism | P35462 | D3R cells, DiscoveRx beta-arrestin luminescence, antagonist mode; hits give low values | max response, negative = inhibition, % | 2.5% of 360,000 active | AID 652054; in the data active = max response below about -50%; inconclusive = no clear call, values can overlap the other calls; note: % is set by controls: 0 for no effect and ±100 for the full control effect
#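 Cells plated overnight at 1500 cells/well, then exposed to library compounds with dopamine controls for 90 minutes at 37 degrees C. DiscoveRx reagent added for 30–60 minutes at room temperature; luminescence read, quantitative HTS format.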
# IL1B secr inh: inhibitors of inflammasome signaling (IL-1 beta secretion); THP-1 LPS/ATP IL-1B secretion, AlphaLISA, 16 h; hits give low values; activity change, % at 57.5 µM; 4.7% of 360,000 active; AID 743279; in the data active = activity change below about -50%; inconclusive = mostly about -30% to -49%; note: % is set by controls: 0 for no effect and ±100 for the full control effect
#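 Secreted IL-1B measured by AlphaLISA bead assay after 16 h compound exposure of THP-1 cells; compounds (final up to 57.5 uM) added 1 h before LPS (250 ng/mL) and ATP (1.25 mM) stimulation; lower signal means less secretion.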
# An asterisk follows results filed as active; i = inactive; ? = inconclusive; nt = not tested or not shown; ! = not active in a repeat; [ ] = dose if it differs, or a comment. Unless noted, calls come from the whole dose curve; as a rule, active = well fitted curve in the direction sought with a large enough effect; inconclusive = small, poorly fitted or top-dose-only effect, or another doubt; inactive = no such curve, though single readings can be large; an effect the other way counts as inactive or inconclusive.
SMILES,ATXN viability,a7 integrin act,ATXN2 expr inh,DRD3 agonist,DRD3 antagonist,IL1B secr inh
COc1ccc(OCC(=O)N2CCCC(N3CCN(c4ccccc4C)CC3)C2)cc1 (centres undefined),?,-36.2%,-26.3%,-25.4,-14.9,-15.7
O=C(Nc1cccc2ccccc12)c1nn(C23CC4CC(CC(C4)C2)C3)cc1Br,i,3.5%,-0.8%,-4.4,17.1,-3.5
CCCCCCCCCC[N+](C)(C)CCCCCCCCCC,nt,nt,nt,0.7,nt,nt
CCOC1=C2[C@@H](CN(S(=O)(=O)c3ccccc3C)[C@H]2c2ccc(Cl)cc2)[C@H]2C(=O)NC(=O)[C@H]2C1,?,nt,-9.0%,-1.1,-71.9*,9.3
CCCN1CCC[C@@H](c2cccc(O)c2)C1,i,nt,3.5%,20.8,12.3,8.4
CCCCCCCCCC(CC)c1ccc(S(=O)(=O)O)cc1 (centres undefined),31.6µM*,nt,12.9%[116 µM],-12.8,nt,nt
O=C1NC[C@H](CCCCN2C[C@@H](Cc3ccccc3)N(CCC3CCCCC3)C(=O)C2=O)N(CCC2CCCCC2)C1=O,i,nt,13.9%,-6.6,-15.1,?
OC[C@H]1O[C@@H](n2cnc3cc(Cl)c(Cl)cc32)[C@H](O)[C@@H]1O,i,nt,-32.5%,-51.7,-19.5,-69.5*
Fc1ccccc1CNC1CN2CCC1CC2 (centres undefined),i,-7.4%,-7.2%,-3.0,-5.2,-7.1
CCN(CC)c1ccc(CNCCc2ccc(F)cc2)cc1,i,-51.9%,-30.4%,-6.9,-3.7,-97.0*
CN1CCc2cc(O)cc3c2[C@H]1Cc1ccc(O)c(O)c1-3,i,nt,?,-32.5,-84.0*,-17.4
c1ccc2c(CNC3CCCCCC3)c[nH]c2c1,28.2µM*,-50.4%[7.66 µM],20µM*,-9.6,-16.3,-70.1*
Cc1ccccc1N1CCN(Cc2ccc3c(c2)OCO3)CC1,i,2.1%,?,-17.2,-76.5*,-23.0
C[C@]12CC[C@H]3[C@@H](CC[C@]4(O)C[C@@H](O)CC[C@]34C=O)[C@@]1(O)CC[C@@H]2C1=CC(=O)OC1,?,nt,0.316µM*,-0.2,4.3,-66.9*
COc1cc(OC)c(OC)cc1CNCCc1ccc(F)cc1,i,0.0%,-22.2%,-18.4,0.3,-11.9
CC12CCC3C(CCC4(O)CC(O)CCC34C=O)C1(O)CCC2C1=CC(=O)OC1 (centres undefined),?,-1.3%,1.78µM*,8.7,-8.0,?
O=S1(=O)N(CCN2CC=C(c3c[nH]c4cc(F)ccc34)CC2)c2cccc3c2N1CCC3,?,nt,?,-91.9,-100.5*,-58.8*
CC(=O)O[C@H]1C[C@H](O[C@H]2[C@@H](O)C[C@H](O[C@H]3[C@@H](O)C[C@H](OC4CC[C@@]5(C)C(CC[C@@H]6[C@@H]5CC[C@]5(C)[C@@H](C7=CC(=O)OC7)[C@@H](O)C[C@]65O)C4)O[C@@H]3C)O[C@@H]2C)O[C@H](C)[C@H]1O[C@@H]1O[C@H](CO)[C@@H](O)[C@H](O)[C@H]1O (some centres undefined),?,nt,nt,6.3,nt,nt
O=C(N/N=C/c1c(O)n(Cc2ccco2)c(=O)[nH]c1=O)c1ccccc1O,?,0.7%,0.8%,3.8,-14.0,4.9
C[C@@H]1CN([C@H](C)CO)C(=O)CCCn2nncc2CO[C@H]1CN(C)C(=O)Oc1ccccc1,i,17.1%,-12.9%,-6.9,-24.3,-0.6
COC(=O)C1=C(C)N(C)C(=O)NC1c1cc(Cl)c(O)c(OC)c1 (centres undefined),?,3.9%,-11.2%,2.9,6.9,7.9
Nc1nc(F)nc2c1ncn2[C@@H]1O[C@H](CO)[C@@H](O)[C@H]1O,3.16µM*,nt,2.51µM*,10.8,16.2,-74.2*
COC(=O)CCCCC1SCC(NC(=O)c2ccccc2)C1Cl (centres undefined),i,-32.2%,-13.9%[11.3 µM],2.5,22.9,-6.5
CCn1ccnc1CN1CCCC(C(=O)c2cc(Cl)ccc2OC)C1 (centres undefined),i,-44.9%,-35.0%,-12.5,-26.7,-75.2*
CC(C)N1C(=O)NC(=O)C2(Cc3cc([N+](=O)[O-])ccc3N(C)C2c2ccccc2)C1=O (centres undefined),i,-21.2%,-4.8%,-1.4,-14.7,-24.0
SMILES,ATXN viability,a7 integrin act,ATXN2 expr inh,DRD3 agonist,DRD3 antagonist,IL1B secr inh
BrCCc1ccccc1,i,nt,-3.4%,-92.5,-98.8*,8.1
Cc1cc2c(C(C)C)c(O)c(O)c(C=O)c2c(O)c1-c1c(C)cc2c(C(C)C)c(O)c(O)c(C=O)c2c1O,25.1µM*,nt,?,13.4,nt,nt
CNCC(=O)c1ccccc1,i,-4.4%,2.0%,-42.2,-50.5*,69.2
CN1CCN(Cc2c(F)cccc2Cl)CC1,i,14.3%,nt,-16.4,-3.7,-7.5
Cn1c(O)c(C(=N)COc2ccccc2)c(=O)n(C)c1=O,i,-6.9%,21.7%,45.4*,-3.6,31.4
CN1CCN(C2=Nc3cc(Cl)ccc3Nc3ccccc32)CC1,?,nt,?,nt,-80.9*,0.0
O=C(Cc1c(-c2ccccc2)nc2ccc(Br)cn12)N1CCCC1,?,nt,16.2%,3.9,-9.4,38.7
OCCN1CCN(CCCN2c3ccccc3Sc3ccc(C(F)(F)F)cc32)CC1,?,nt,28.2µM*!,-85.9,-96.1*,-56.7*
O=C(CN1CCOCC1)NCC(=O)Nc1ccc(Br)cc1C(=O)c1ccccc1,i,4.1%,1.5%,-13.2,21.3,3.0
O=S(=O)(F)c1ccc2nc(-c3cccc(Sc4ccccc4)c3)cc(Cl)c2c1,i,10.4%,-0.1%,3.7,2.8,16.2
C=CCn1c(O)c(C(CC)=NCCc2c[nH]c3ccccc23)c(=O)[nH]c1=O,?,0.8%,-35.0%,-0.1,28.5,33.1
O=[N+]([O-])c1cc(F)c(N2CCCC2)cc1Br,i,-34.8%,-8.9%,24.4,7.9,5.0
Cc1ccc(NP(=O)(Nc2ccc(C)cc2)Oc2ccccc2)cc1,?,-19.3%,2.2%,19.4,1.5,-71.5*

# Source: PubChem BioAssay (National Center for Advancing Translational Sciences (NCATS))
